Assay outcomes deposited in PubChem BioAssay by several laboratories.
D1 mod – allosterically modulates the human D1 dopamine receptor; HEK293 D1, CRE-luciferase, dopamine EC30 potentiation; actives deviate in either direction; P21728; B-score at 10 µM; 58,000 compounds, 5.9% hits;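 active = luminescence count or its row- and column-corrected plate score outside the 99.7% band of the plate's sample wells, on either side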
Target sequence (P21728 whole entry, looked up): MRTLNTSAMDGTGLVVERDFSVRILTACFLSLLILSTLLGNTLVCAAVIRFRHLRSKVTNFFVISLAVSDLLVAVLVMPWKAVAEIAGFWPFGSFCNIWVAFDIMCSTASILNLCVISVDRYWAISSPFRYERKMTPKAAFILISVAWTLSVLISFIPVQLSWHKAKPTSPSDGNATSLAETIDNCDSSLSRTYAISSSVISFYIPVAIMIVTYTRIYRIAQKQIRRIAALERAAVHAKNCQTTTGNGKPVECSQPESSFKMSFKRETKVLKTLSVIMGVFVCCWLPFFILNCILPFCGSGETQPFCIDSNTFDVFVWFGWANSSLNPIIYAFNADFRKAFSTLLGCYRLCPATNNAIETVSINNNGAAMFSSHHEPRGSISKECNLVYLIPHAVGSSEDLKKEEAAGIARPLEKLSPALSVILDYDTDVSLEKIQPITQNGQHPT
FXIIa inh mix – inhibitors of human coagulation factor XIIa, pooled mixtures | AID 684 | 62,000 compounds, 0.2% hits | inhibition, % at 5 µM | P00748 | purified FXIIa, fluorogenic substrate;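 note: 0% = enzyme without compound and 100% = no enzyme blank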
hDAT+cocaine – human DAT dopamine uptake with cocaine, either direction; LLC-PK1 hDAT cells, [14C]-dopamine uptake with cocaine IC80; actives deviate in either direction; 110,000 compounds, 1.3% hits; B-score at 10 µM; AID 449768;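 active = Z score or B-score, a plate-position-corrected score, falls beyond the plate's 99.7% confidence bounds, in either direction; inactive = both scores lie inside the 99.7% bounds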;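 note: scored against the spread of the other compound wells on the same plate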
FXIa inh mix – factor XIa (human) inhibition, mixture screen; P03951; purified FXIa, fluorogenic substrate, pooled mixtures; inhibition, % at 5 µM; 62,000 compounds, 0.19% hits;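 note: each value is inhibition by a whole ten-compound pool holding the compound; 0% = enzyme with no mixture and 100% = wells lacking enzyme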
M1 agonist – agonists of M1 muscarinic receptor; CHO-M1 cells, Fluo-4 calcium fluorescence, agonist mode; active compounds read high; B-score at 10 µM; 64,000 compounds, 3% hits; AID 626;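 active = fluorescence rise, raw or as B-score row- and column-corrected plate score, outside the 99.7% band of its plate's samples, either direction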
M1 antagonist – M1 muscarinic receptor (rat) antagonism; P08482; CHO-M1 cells, Fluo-4 calcium, ACh EC80 antagonist mode; active compounds read low; B-score at 10 µM; 64,000 compounds, 3.4% hits; AID 628;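 active = calcium fluorescence response, raw or row-and-column corrected B-score, differing from the plate sample mean either way at a set confidence level, mostly lower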
M1 agonist conf – confirmation of rat M1 muscarinic receptor agonists. shares compounds with M1 agonist. CHO-M1 cells, Fluo-4 calcium fluorescence, agonist mode; actives lie on both sides. fluorescence change (max-min) at 10 µM. 1,700 compounds, 19% hits;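 active = fluorescence change differs from the solvent-only DMSO control mean at a set confidence level in both duplicate runs; inconclusive = differs from solvent-only control mean in just one of two runs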;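 note: an EC20 dose of acetylcholine follows compound addition during the same imaging run; raw fluorescence intensity difference in instrument units with no normalization to controls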
M4 ag counter – rat M4 muscarinic agonism, M1 counter-screen | shares compounds with M1 agonist | CHO M4/Gqi5 cells, Fluo-4 calcium fluorescence, agonist mode; actives lie on both sides | fluorescence change (max-min) at 10 µM | 1,700 compounds, 9% hits;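 active = fluorescence change differing from the plate's solvent-only control wells at 99.7% confidence in both duplicates, whether higher or lower; inconclusive = differs from solvent controls in only one of two duplicates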
D1 PAM confirm – D1 receptor (human) allosteric modulation, confirmed; shares compounds with D1 mod; HEK293 D1 CRE-luciferase, dopamine EC30 potentiation; active compounds read high; luminescence at 10 µM; 2,200 compounds, 88% hits; AID 642;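 active = luminescence in either of two replicates above the same-plate mean plus 3 SD of the low-dose dopamine control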
D1 no dopamine – activates D1 CRE-luciferase signal without dopamine present; shares compounds with D1 mod; HEK293 D1 CRE-luciferase, luminescence, no dopamine; active compounds read high; luminescence at 10 µM; 1,900 compounds, 0.8% hits; AID 646; in the data active = luminescence above about 3900
Isoprot counter – counter-screen for D1 modulators: isoproterenol response in HEK293 cells; shares compounds with D1 mod; HEK293 D1 CRE-luciferase, isoproterenol EC30 counter-screen; calls only at 10 µM; 2,200 compounds, 63% hits; AID 647;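 active = luminescence in either replicate above plate mean of wells with a partly effective reference agonist dose plus 3 SD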;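 note: isoproterenol raises cAMP through native beta-adrenoceptor Gs so signal bypasses D1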
* marks the source's active call; other numbers are inactive results; i = inactive; ? = inconclusive; nt = not tested or not shown; + = active, no number. Most compounds without a hit are left out; they make up all but 7.4% or so of the library. Cut-off read from the data, not from the text of the source, unless noted: active = inhibition above about 20% (passing the limit was not always enough); inactive = the rest.

SMILES	D1 mod	FXIIa inh mix	hDAT+cocaine	FXIa inh mix	M1 agonist	M1 antagonist	M1 agonist conf	M4 ag counter	D1 PAM confirm	D1 no dopamine	Isoprot counter
CN(C(=O)Cn1nnc(-c2cccc(C(F)(F)F)c2)n1)C1CCCCC1	nt	nt	0.597	nt	nt	nt	nt	nt	nt	nt	nt
COc1ccc(C2CC(C(F)(F)F)n3nc(C(=O)O)c(Cl)c3N2)cc1OC (configuration not stated)	0.0281	1.2	-0.325	-3.2	1.28	-0.231	nt	nt	nt	nt	nt
C=CCn1c2ccccc2c2nnc(SCC(=O)Nc3cc(C)on3)nc21	nt	nt	-0.442	nt	nt	nt	nt	nt	nt	nt	nt
CCn1cnc2sc(C(=O)N(Cc3ccc(N(C)C)cc3)Cc3ccco3)c(C)c2c1=O	4.85*	-19.6	0.113	23.0*	11.6*	0.0853	-22.4	?	12360*	nt	+
COc1nc(N(c2ccccc2)c2ccccc2)nc(-n2ccnc2)n1	4.26*	1.9	0.132	10.4	3.42*	-1.05	-10.7	-28.5	12628*	1456	+
CCn1c(SCC(N)=O)nc2sc3c(c2c1=O)CCCC3	nt	nt	0.0836	nt	nt	nt	nt	nt	nt	nt	nt
Cc1ccc(S(=O)(=O)c2cc3c(=O)n4ccccc4nc3n(Cc3ccco3)c2=N)cc1C	5.97*	-2.2	0.393	-13.5	5.93*	-0.475	20.2	11.1	13264*	1500	+
Cc1ccc(S(=O)(=O)c2cc3c(=O)n4ccccc4nc3n(C)c2=N)cc1	5.29*	nt	nt	nt	5.13*	-0.0154	-11.4	?	13268*	1724	+
O=C(Nc1ncnc2sc3c(c12)CCCCC3)c1ccco1	5.28*	-4.9	-0.16	1.7	37.2*	-10.2*	-10.8	-52.8	9540*	1788	i
Cc1cc(N)n(-c2nc(-c3cccnc3)nc3ccccc23)n1	4.33*	-1.6	-1.27	1.8	5.62*	-0.564	?	-76.4	12176*	1524	i
CC(=O)Nc1ccc(C)cc1NC(C)=O	0.177	10.1	-0.386	-0.1	-0.179	-0.1	nt	nt	nt	nt	nt
CCN(CC(=O)Nc1ccc2c(c1)OCCO2)c1nc(-c2cccnc2)nc2ccccc12	3.64*	-17.1	2.23	1.1	7.35*	-0.636	-28.4*	?	7472*	1256	+
CCOc1ccccc1N(C(=O)Cn1nnnc1-c1ccc(C)o1)C(CC)C(=O)NC(C)(C)C (configuration not stated)	-0.146	5.4	0.316	5.9	0.645	-0.594	nt	nt	nt	nt	nt
CCOC(=O)NCN1C(=O)C2C3C=CC(C3)C2C1=O (configuration not stated)	nt	nt	-0.0759	nt	nt	nt	nt	nt	nt	nt	nt
Nc1nc2n(n1)C(c1ccco1)CC(c1ccc(F)cc1)N2 (configuration not stated)	6.97*	-1.0	0.205	7.3	2.3*	0.109	?	?	9024*	1664	i
Cn1c(CN2CCCCC2)nc2cc(NS(=O)(=O)c3ccc(Cl)cc3)ccc21	0.522	-1.1	0.00692	-1.2	-1.62	-0.865	nt	nt	nt	nt	nt
CCOc1ccc(CCNC(=O)c2oc3c(c2C)-c2[nH]ncc2CC3)cc1OCC	10.6*	-4.6	1.8	5.4	3.24*	-0.0157	-23.5*	-73.8*	24696*	1620	+
CC(C)(C)C(=O)c1sc(Nc2ccccc2)nc1N	12.1*	7.2	1.32*	7.4	3.07*	0.666	?	-57.1	16628*	1584	+
NC(=O)CSc1nnc(-c2ccoc2)o1	0.0179	-6.2	-0.622	5.1	0.32	0.227	nt	nt	nt	nt	nt
Cc1c(C(=O)NC(C)C)oc2c1-c1[nH]ncc1CC2	-0.333	7.5	-0.211	-4.2	0.468	-0.764	nt	nt	nt	nt	nt
C#CCNC(=O)C1=C[C@H](C)C[C@H](OCc2ccc(CO)cc2)O1	nt	nt	-0.627	nt	nt	nt	nt	nt	nt	nt	nt
O=C(Nc1sc2c(c1C(=O)NC1CCCCC1)CCC2)c1ccco1	1	9.0	1.47	-2.7	0.328	-0.902	nt	nt	nt	nt	nt
